Screening results: PubChem BioAssay, National Center for Advancing Translational Sciences (NCATS)
Only some compounds are listed: those with a hit (about 12% of all), similar ones and a draw of the others.
FMDV inh: antivirals against foot and mouth disease virus; FMDV antiviral cell-based qHTS; Potency, µM (highest dose often 57.9 µM), for the others: at the highest dose activity change, negative = inhibition, actives largely listed as inhibitors; hit rate 1.2% among 410,000; calls by dose curve; tested in HEK293T cells; note: read-out not given here; potency is the fitted concentration of half-maximal effect; % is set by controls: 0 for no effect and ±100 for the full control effect; nearly all actives have a fitted effect of over 45% in size
Shiga toxin inh: inhibitors of Shiga toxin in Vero cells; Vero cells, Shiga toxin protein synthesis inhibition reporter; inhibition, % at 38.7 µM; hit rate 9.2% among 290,000; AID 2315; in the data active = inhibition mostly above about 28%, no sharp cut-off; inactive = mostly below about 43%; note: 0% is about no effect
Cycloheximide cs: counter-screen hit for Shiga toxin inhibitors, cycloheximide | cell reporter, cycloheximide protein synthesis inhibition counterscreen | max response, % | hit rate 12% among 300,000; in the data active = max response mostly above about 13%, no sharp cut-off; inactive = mostly below about 14%; note: read at 38.3 µM for the half of the compounds with a filed dose; 0% is about no effect
Sm TGR block: blocks Schistosoma mansoni thioredoxin glutathione reductase. purified TGR, DTNB reduction, TNB absorbance 405 nm. Potency, µM (highest dose often 114 µM), for the others: at the top dose activity change, negative = inhibition, most hits filed as inhibitors. hit rate 3% among 360,000; active = well fitted inhibition curve with a large enough effect; inconclusive = small, poorly fitted or top-dose-only effect; inactive = no such curve, though single readings can be large or run the other way; note: potency is the fitted concentration of half-maximal effect; % is set by controls: 0 for no effect and ±100 for the full control effect; nearly all actives have a fitted effect of over 60% in size
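TGR 20 nM + NADPH 100 uM (dispensed conc.), cpd preinc 15 min RT; start with NADPH (500 uM addition) then DTNB (15 mM addition). Kinetic TNB absorbance, 405 nm filter. Four-parameter Hill fit across titration.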
* hit, by the source's call; ? = inconclusive; / = no result given; ! = repeats disagree; [ ] = dose if it differs, or a comment.

SMILES	FMDV inh	Shiga toxin inh	Cycloheximide cs	Sm TGR block
Brc1ccc(-c2noc(C3CCCCC3)n2)cc1	37%	34*	14*	13%
CCn1c2ccc(C)cc2c2nnc(SCCN3CCOCC3)nc21	?	-31	-2	1%
COC(=O)c1ccc(COc2cccn3c(N(C)C(=O)CCC4CCCC4)c(C)nc23)cc1	35µM*	/	/	/
COc1ccc(Nc2nc(C)c3ccccc3n2)cc1	33%	135*	27*	3%
O=S(=O)(Nc1ccc2nc(C(F)(F)F)[nH]c2c1)c1ccccc1	/	-15	-1	16%
COc1ccc(/C=C2\SC(N)=NC2=O)cc1Br	0%	/	19*	0%
Cc1cccc(OCC(=O)Nc2ccc(C(=O)OCc3cc(=O)n4nc(C5CC5)sc4n3)cc2)c1	-8%	/	/	4%
O=S(=O)(Cc1cc(-c2ccccc2)no1)c1ccccc1	30%	65*	34*	32%
CCOc1ccc(C(=O)NCCc2sc(-c3ccc(OC)c(OC)c3)nc2C)cc1	28%	/	/	-7%
COc1ccc(/C=C/C(=O)c2ccc([N+](=O)[O-])o2)cc1OC	35µM*	/	/	6.3µM*
COCc1c(C(=O)N2CCN(C3CCCCC3)CC2)cnn1-c1ncc(C)c(-c2cccs2)n1	-1%	/	/	/
BrCCOCCOc1ccc2ccccc2c1	41%	26	65*	-12%
O=C(Nc1ccc(Cl)cc1)c1cc2c(Cl)nc3ccccc3c2s1	-8%	/	/	-11%
O=C1c2ccccc2-c2onc3c(Oc4ccccc4)cc(O)c1c23	/	27	22*	45µM*
CCOc1ccc(N2Cc3ncccc3C2=O)cc1	20%	137*	47*	-16%
CC(=O)c1ccc(OCc2cc(C(=O)NC(C)c3cnn(C)c3)no2)cc1 (centres undefined)	31%	94*	37*	-7%
COc1cccc(CNS(=O)(=O)c2ccc3c(c2)C(C(C)C)C(=O)N3)c1 (centres undefined)	-21%	/	/	-14%
CC(=O)N[C@@H](CCCNC(=N)N)C(=O)N[C@H](CC1CCCCC1)C(=O)N[C@@H]1CCC2SC[C@@H](C(=O)N[C@H](CCCNC(=N)N)C(=O)N[C@H](Cc3ccc(Cl)cc3)C(N)=O)N2C1=O (some centres undefined)	/	-5	-5	/
Cc1ccc(/C=C/c2nc3ccccc3[nH]2)o1	-49%	51*	40*	3.5µM*
CN(c1ccccc1)S(=O)(=O)c1cccc(C(=O)OCC(=O)NCc2ccco2)c1	-21%	13	12	56µM*
Cc1ccccc1NC(=O)c1cc2sccc2n1Cc1ccc(F)cc1	2%	/	/	-1%
COc1ccc(-c2cc3ccc(OC)cc3cn2)cc1	-50%	/	/	16µM*
Cc1ccc2nc(CN3CCN(C(=O)Nc4ccc(F)cc4)CC3)oc2c1	-22%	/	/	-9%
CCCCn1c(O)c(N=NC(=O)c2ccco2)c2ccccc21	-5%	86*	66*	2%
O=C(COC(=O)CC1CC2CCC1C2)NCc1ccc(F)cc1 (centres undefined)	-18%	/	/	/
SMILES	FMDV inh	Shiga toxin inh	Cycloheximide cs	Sm TGR block
Cc1c(NC(=O)C(C)OC(=O)COc2ccccc2)c(=O)n(-c2ccccc2)n1C (centres undefined)	6%	-2	6	-3%
CN(CCC1CCOCC1)C(=O)CC1C(=O)NCCN1Cc1c(F)cccc1Cl (centres undefined)	-2%	-3	-2	45µM*
O=C(/C=C/c1c(F)cccc1Cl)N1CCc2ccccc2C1	28%	/	14*	-17%
Cn1cc(Br)c(C(=O)N/N=C/c2cc3ccccc3nc2Cl)n1	6%	50*	15*	-5%
COc1cccc(C(=O)NC(=S)Nc2ccccc2N2CCOCC2)c1	?	5	-2	2%
CN1/C(=C\C(=O)CSc2nnc(N)s2)C(C)(C)c2ccccc21	?	11	1	-2%
Cc1cccc(/C=C(\C#N)C(=O)Nc2ccccn2)c1	18%	-5	0	8%
Cc1ccccc1N/C(SCc1ccc(Cl)cc1)=C(/C#N)C(=O)NCc1ccco1	-21%	112*	41*	8%
COc1cccc(/C=N/n2c(-c3ccco3)nc3ccccc3c2=O)c1	?	145*	54*	-22%
CCCC1c2ccc(C)n2CCN1C(=O)Nc1ccccc1Cl (centres undefined)	0%	74*	26*	35µM*
CCC(=O)N1CCc2cc(Br)cc(S(=O)(=O)CCC(=O)NCc3ccccc3)c21	-20%	/	/	1%
CN1/C(=C/C2CC(=O)N(c3cccc4ccccc34)C2=O)C(C)(C)c2ccccc21 (centres undefined)	-14%	-9	-2	?
COc1ccc(OCCOC(=O)Nc2ccccc2)cc1	-9%	-7	-3	-25%
CCOC(=O)c1cccc(NC(=O)CSc2cc(=O)n(C)c3ccccc23)c1	-1%	/	/	-3%
O=C(O)c1ccc2c3c(cccc13)C(=O)N(c1ccccc1)C2=O	-12%	-19	-3	7%
CC(=O)c1ccc(S(=O)(=O)N(C)CC(=O)NCC2CCCCC2)cc1	18%	53*	11	2%
COc1ccccc1NC(=O)NNC(=O)c1ccncc1	1%	/	/	/
CC(C)C(=O)N1CCN(c2ccc(NC(=O)c3ccc([N+](=O)[O-])o3)cc2Cl)CC1	25µM*	-39	-13	0%
CC1(C)Cc2c(C#N)c(NCCN3CCOCC3)nc(-c3ccco3)c2CO1	-2%	-10	-2	35µM*
Cc1c(Cl)cccc1NC(=O)CN1C(=O)COc2ccc(S(=O)(=O)N3CCOCC3)cc21	4%	/	/	-1%
c1ccc(-c2onc(-c3ccco3)c2-c2ccc3[nH]ccc3c2)cc1	20%	42*	34*	45µM*
O=C(Nc1ccc2ccccc2c1)c1ccccc1Cl	23%	/	/	/
CCCCN(Cc1cc2cc(OC)ccc2[nH]c1=O)C(=O)c1ccco1	0%	-19	-4	45µM*
COc1ccc(/C=N/Nc2ccc([N+](=O)[O-])cc2)cc1O	11%	80*	26*	0%
Cc1ccc(-c2noc(C3CCCN(C(=O)c4c(F)cccc4F)C3)n2)cc1 (centres undefined)	-27%	69	29	-21%
SMILES	FMDV inh	Shiga toxin inh	Cycloheximide cs	Sm TGR block
CCOc1ccc(CNC(=O)CCC(=O)N2CC(C)Sc3ccccc32)cc1 (centres undefined)	-6%	/	/	8%
O=C(NC(=S)Nc1ccccc1N1CCCC1)c1cccs1	38%	55*	51*	8%
COC(=O)c1cc2oc(C)cc2n1CC(=O)Nc1ccc(OC)c(OC)c1	-4%	/	/	-14%
CCc1ccccc1NC(=O)CC1NCCNC1=O (centres undefined)	-13%	/	/	-4%
CCOC(=O)c1c(C)[nH]c(C)c1S(=O)(=O)N1CCCC(C(=O)N2CCN(c3ccccc3F)CC2)C1 (centres undefined)	24%	/	/	-8%
COc1ccc(NC(=O)C2CCC2)cc1S(=O)(=O)N1CCOCC1	-5%	/	/	-2%
C(#CCN1CCCCC1)COCc1ccccc1	15%	58	17*	?
Cc1ccc(Nc2nc(N)nc(CSc3nncn3C)n2)cc1	38%	64*	28*	-4%
CCOC(=O)C1CCN(c2ncnc3c2[nH]c2cccc(OC)c23)CC1	?	-12	-3	0%
C/C(=N\NC(=O)c1ccc2c(c1)OCCO2)c1ccccc1	-40%	52*	21*	13%
